Laboratory results as given in PMC4336329 (PLoS ONE, 2015).
About 14,000 (4.5%) of roughly 310,000 compounds showed an effect of 50% or more. Effects have a minus sign here. This excerpt belongs to a sample that is enriched for strong results.

These compounds were tested against human ether-à-go-go-related gene (hERG) potassium channel (human, UniProt Q12809) (assay: primary screen, population patch clamp on CHO cells stably expressing hERG; higher = less effect of the substance).
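Also: peak tail current of the secondary pulse compared with the same well before compound.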

human ether-à-go-go-related gene (hERG) potassium channel, sequence (Q12809 whole entry, looked up): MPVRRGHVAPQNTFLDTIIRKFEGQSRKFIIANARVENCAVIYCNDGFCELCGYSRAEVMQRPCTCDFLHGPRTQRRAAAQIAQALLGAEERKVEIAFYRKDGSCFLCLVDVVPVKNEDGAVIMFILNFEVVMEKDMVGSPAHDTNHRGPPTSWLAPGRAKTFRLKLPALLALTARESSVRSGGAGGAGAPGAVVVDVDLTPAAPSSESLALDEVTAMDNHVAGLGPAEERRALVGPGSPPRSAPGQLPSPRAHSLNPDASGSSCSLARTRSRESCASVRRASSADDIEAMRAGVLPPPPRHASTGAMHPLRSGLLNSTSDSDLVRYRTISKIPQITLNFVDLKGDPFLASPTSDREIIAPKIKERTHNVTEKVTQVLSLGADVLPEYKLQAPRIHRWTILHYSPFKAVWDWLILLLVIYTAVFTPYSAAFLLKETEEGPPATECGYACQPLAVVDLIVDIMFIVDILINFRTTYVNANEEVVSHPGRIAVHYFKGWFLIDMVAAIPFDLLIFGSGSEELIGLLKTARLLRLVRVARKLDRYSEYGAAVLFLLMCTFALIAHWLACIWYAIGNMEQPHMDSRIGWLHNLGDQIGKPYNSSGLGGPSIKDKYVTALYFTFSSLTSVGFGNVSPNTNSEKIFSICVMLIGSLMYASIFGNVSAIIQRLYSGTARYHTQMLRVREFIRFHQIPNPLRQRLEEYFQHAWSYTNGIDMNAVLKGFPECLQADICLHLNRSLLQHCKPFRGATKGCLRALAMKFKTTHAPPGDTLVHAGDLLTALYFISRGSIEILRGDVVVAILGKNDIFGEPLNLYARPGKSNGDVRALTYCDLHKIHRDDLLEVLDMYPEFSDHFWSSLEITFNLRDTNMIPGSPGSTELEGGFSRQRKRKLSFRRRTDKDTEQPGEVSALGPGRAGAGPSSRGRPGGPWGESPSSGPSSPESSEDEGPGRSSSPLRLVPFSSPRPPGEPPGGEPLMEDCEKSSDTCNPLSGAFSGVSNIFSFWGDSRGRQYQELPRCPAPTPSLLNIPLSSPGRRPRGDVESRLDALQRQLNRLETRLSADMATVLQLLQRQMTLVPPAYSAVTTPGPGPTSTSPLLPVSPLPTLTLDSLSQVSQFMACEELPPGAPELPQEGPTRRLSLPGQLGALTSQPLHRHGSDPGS

Row | SMILES | hERG current change (%, negative = inhibition) at 10uM [%]
1 | CCOCCCN1C(=O)C2C(C(=O)Nc3ccc(OCC)cc3)C3C=CC2(O3)C1C(=O)NC1CCCCC1 (stereo not shown) | -72.8
2 | C[C@@H]1CN=C2N(CCNC(=O)CCC3CCCCC3)[C@H](Cc3ccc(O)cc3)CN21 | -0.311
3 | CCOC(=O)CN/C=C(\C#N)c1ccccc1 | 16.2
4 | CCOc1cc2c(cc1OCC)-n1cccc1C(c1ccccc1OC)NC2.Cl (stereo not shown) | -7.52
5 | Cc1ncc(CN2CCCC(C(=O)Nc3ccc(-c4ccco4)cc3)C2)cn1 (stereo not shown) | -11.5
6 | Cc1c(C)c2ccc(OCC(=O)N3CCN(c4ccccc4)CC3)cc2oc1=O | -36.1
7 | CC(C)Oc1cccc(C(=O)C2CCCN(Cc3ccon3)C2)c1 (stereo not shown) | -3.37
8 | O=C(NCc1ccccn1)c1cn(-c2ccccc2)nc1-c1ccc(Cl)cc1 | -1.67
9 | CCC(NC(=S)NCc1ccc(F)cc1)c1ccc(C)cc1 (stereo not shown) | 13.7
10 | Cc1ccc2nsnc2c1S(=O)(=O)Nc1ccccc1C(=O)O | -7.06
11 | O=c1c2cc([N+](=O)[O-])ccc2nc(CN2CCN(c3ccccn3)CC2)n1-c1ccccc1F | -28.3
12 | CC(C)OC(=O)CCC1(C(=O)O)CCC(=O)NC1 (stereo not shown) | 7.55
13 | O=C1CCC(C(=O)N(Cc2ccco2)C2(C(=O)NC3CCCC3)CCCCC2)N1 (stereo not shown) | 13.4
14 | O=c1c2ccccc2nc2n1CC/C2=C\N1CCN(c2ccc([N+](=O)[O-])cc2)CC1 | -78.1
15 | COc1ccc(O)c(CN2CCC(n3nccc3NC(=O)CCOc3ccccc3)CC2)c1 | -60.4
16 | CC(C)C(=O)Nc1c(-c2ccc(Cl)cc2)c(=O)c2ccccc2n1C | 20.9

Row | SMILES | hERG current change (%, negative = inhibition) at 10uM [%]
17 | CN(C)CCCN(C(=O)c1cccs1)c1nc(-c2ccccc2)cs1 | -72.8
18 | Cl.O=C(COc1ccc(Cl)cc1Cl)NCCCn1ccnc1 | -38.6
19 | Cc1ccc2sc(N(CCN(C)C)C(=O)c3ccc4ccccc4c3)nc2c1C.Cl | 18.7
20 | COc1ccc(CNC(=O)N2CCN(c3ccc(F)cc3)CC2)cc1Cl | -26.1
21 | O=S(=O)(c1ccc(O)cc1)c1ccc(O)cc1 | 16.9
22 | CCCOc1ccc(CSC2=NCCN2)cc1[N+](=O)[O-] | -66.7
23 | Fc1cccc(Nc2nc3ccccc3n3cnnc23)c1 | 4.55
24 | COc1ccc(-c2nc(N)n[nH]2)cc1OC | 18.9
25 | COc1ccc(C2C3CCCCC3(O)CCN2C(=O)c2cccs2)cc1 (stereo not shown) | 5.52
26 | O=C(CCCCCn1c(=S)[nH]c2ccc(N3CCOCC3)cc2c1=O)NC1CCN(Cc2ccccc2)CC1 | -9.35
27 | Cc1ccsc1/C=N\NC(=O)c1cc(C(C)(C)C)[nH]n1 | -9.77
28 | O=C(NCc1ccccc1)c1ccc(CS(=O)Cc2ccc(Cl)cc2)o1 (stereo not shown) | -62.5
29 | O=C(NCCN1CCOCC1)c1csc2c1CCCCC2 | 5.21
30 | COc1ccc(OCC(=O)Nc2ccc(N3CCN(C(=O)c4ccco4)CC3)cc2)cc1 | 0.974
31 | O=C1CCC(C(=O)OCC(=O)N2N=C3/C(=C/c4ccccc4)CCCC3C2c2ccccc2)N1 (stereo not shown) | -70.3
